Drawing on paper PMC8384837, “Expanding the binding specificity for RNA recognition by a PUF domain”, this text covers binding signal for 15 sequences.

Residue numbers refer to the chain shown, from its start.

Common to all, as to assay: yeast three-hybrid, YBZ-1, SC-Leu-His + 0.5 mM 3-AT, 4 days
Conditions in all cases: tags: N-Gal4 AD-HA kept; label: inside an RPR1-promoter hybrid RNA with tandem MS2 sites; ssRNA

One experiment concerns the target PUM1 PUF domain R1-KDL (Homo sapiens, UniProt Q14671 828-1176, S863K;R864D;Q867L). The method in brief:
(§1)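 Each repeat of the Pumilio-1 PUF domain was randomized at its three base-contacting residues, and these libraries were co-expressed from a centromeric plasmid with matching RNA elements in strain YBZ-1. After four days on SC-Leu (input) or SC-Leu-His + 0.5 mM 3-AT (selection), the repeat regions were PCR-amplified and Illumina-sequenced. The interaction score compares variant frequency between input and selection as a log change, computed in log2 with a pseudocount of 1 for absent variants.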

Another experiment addresses PUM1 PUF domain R1-QGR (Homo sapiens, UniProt Q14671 828-1176, S863Q;R864G;Q867R). The essentials: as §1
The next experiment concerns the target PUM1 PUF domain R1-GRN (Homo sapiens, UniProt Q14671 828-1176, S863G;Q867N). The method in brief:
as §1

In another experiment the target is PUM1 PUF domain R1-KMC (Homo sapiens, UniProt Q14671 828-1176, S863K;R864M;Q867C). The essentials:
as §1

The target of a further experiment is PUM1 PUF domain R8-PFQ (Homo sapiens, UniProt Q14671 828-1176, N1122P;Y1123F). The essentials: as §1
The next experiment concerns the target T1, PUM1 PUF domain R6-CWG (Homo sapiens, UniProt Q14671 828-1176, N1043C;Y1044W;Q1047G).
T1 sequence: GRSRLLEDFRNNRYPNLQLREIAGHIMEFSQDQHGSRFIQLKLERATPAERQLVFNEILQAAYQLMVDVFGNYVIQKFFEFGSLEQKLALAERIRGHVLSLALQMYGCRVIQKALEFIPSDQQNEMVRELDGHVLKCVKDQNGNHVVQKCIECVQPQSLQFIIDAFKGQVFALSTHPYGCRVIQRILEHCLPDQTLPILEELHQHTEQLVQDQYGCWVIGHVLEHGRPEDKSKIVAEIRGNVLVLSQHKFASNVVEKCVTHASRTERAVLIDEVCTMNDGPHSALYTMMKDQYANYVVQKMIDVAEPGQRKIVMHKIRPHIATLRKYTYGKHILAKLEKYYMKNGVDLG
The method in brief: as §1

Another experiment has as its target PUM1 PUF domain R4-WAR (Homo sapiens, UniProt Q14671 828-1176, N971W;H972A;Q975R). The essentials:
as §1

The target of another experiment is PUM1 PUF domain R8-RRP (Homo sapiens, UniProt Q14671 828-1176, N1122R;Y1123R;Q1126P). The essentials:
as §1

The target in the next experiment is PUM1 PUF domain R5-CAR (Homo sapiens, UniProt Q14671 828-1176, R1008A;Q1011R). The essentials:
as §1

Another experiment addresses PUM1 PUF domain R5-RKQ (Homo sapiens, UniProt Q14671 828-1176, C1007R;R1008K). The essentials: as §1
The target in the next experiment is PUM1 PUF domain R5-FRV (Homo sapiens, UniProt Q14671 828-1176, C1007F;Q1011V). The essentials:
as §1

For the next experiment, the target named is PUM1 PUF domain R5-RNS (Homo sapiens, UniProt Q14671 828-1176, C1007R;R1008N;Q1011S). The essentials: as §1
The next experiment addresses PUM1 PUF domain R1-HGR (Homo sapiens, UniProt Q14671 828-1176, S863H;R864G;Q867R). The essentials:
as §1

The target of a further experiment is PUM1 PUF domain R3-RRM (Homo sapiens, UniProt Q14671 828-1176, C935R;Q939M). The method in brief:
as §1

In a further experiment the target is PUM1 PUF domain R3-WCM (Homo sapiens, UniProt Q14671 828-1176, C935W;R936C;Q939M). The essentials:
as §1

A further experiment has as its target PUM1 PUF domain R3-GYD (Homo sapiens, UniProt Q14671 828-1176, C935G;R936Y;Q939D). The method in brief: as §1
A further experiment deals with PUM1 PUF domain R5-NGC (Homo sapiens, UniProt Q14671 828-1176, C1007N;R1008G;Q1011C). The method in brief:
as §1

The target in another experiment is T2, PUM1 PUF domain R6-TFD (Homo sapiens, UniProt Q14671 828-1176, N1043T;Y1044F;Q1047D).
T2 sequence: T1 sequence with C216T, W217F, G220D
The method in brief: as §1

A further experiment has as its target PUM1 PUF domain R2-LWR (Homo sapiens, UniProt Q14671 828-1176, N899L;Y900W;Q903R). The essentials:
as §1

In a further experiment the target is PUM1 PUF domain R2-KIG (Homo sapiens, UniProt Q14671 828-1176, N899K;Y900I;Q903G). The method in brief:
as §1

For the sequence “GGCUAGAACUAGUGGAUCCCCCGGCGCCCGGCGGCUCGAGCCCGGGUAAGUGUAAAUCGUCUGCAUGCCGCCGGGCGCCAUGCCUGCAGGUCGACUCUAGAAAACAUG”, the binding signal with PUM1 PUF domain R1-KDL was 0.72 log2 enrichment (interaction score); with PUM1 PUF domain R1-QGR, 2.69 log2 enrichment (interaction score); in the experiment with PUM1 PUF domain R1-GRN, 3.33 log2 enrichment (interaction score).
On to “GGCUAGAACUAGUGGAUCCCCCGGCGCCCGGCGGCUCGAGCCCGGGUAAGUGUAAAUGGUCUGCAUGCCGCCGGGCGCCAUGCCUGCAGGUCGACUCUAGAAAACAUG”, for which the binding signal with PUM1 PUF domain R1-KMC was 3.4 log2 enrichment (interaction score); with PUM1 PUF domain R1-GRN, 1.19 log2 enrichment (interaction score).
Take “GGCUAGAACUAGUGGAUCCCCCGGCGCCCGGCGGCUCGAGCCCGGGUAAGUGUAAAUAGUCUGCAUGCCGCCGGGCGCCAUGCCUGCAGGUCGACUCUAGAAAACAUG”: the binding signal is 2.66 log2 enrichment (interaction score) with PUM1 PUF domain R8-PFQ, 3.03 log2 enrichment (interaction score) with PUM1 PUF domain R6-CWG, 1.01 log2 enrichment (interaction score) with PUM1 PUF domain R4-WAR and 2.63 log2 enrichment (interaction score) in the experiment with PUM1 PUF domain R8-RRP.
Regarding “GGCUAGAACUAGUGGAUCCCCCGGCGCCCGGCGGCUCGAGCCCGGGUAAGUGUCAAUAGUCUGCAUGCCGCCGGGCGCCAUGCCUGCAGGUCGACUCUAGAAAACAUG”, the binding signal with PUM1 PUF domain R5-CAR was 4.28 log2 enrichment (interaction score); in the experiment with PUM1 PUF domain R5-RKQ, 3.43 log2 enrichment (interaction score); in the experiment with PUM1 PUF domain R5-FRV, 1.98 log2 enrichment (interaction score); with PUM1 PUF domain R5-RNS it was 3.43 log2 enrichment (interaction score).
For the sequence “GGCUAGAACUAGUGGAUCCCCCGGCGCCCGGCGGCUCGAGCCCGGGUAAGUGUAAAUUGUCUGCAUGCCGCCGGGCGCCAUGCCUGCAGGUCGACUCUAGAAAACAUG”, the binding signal with PUM1 PUF domain R1-HGR is 2.93 log2 enrichment (interaction score); with PUM1 PUF domain R1-KDL, 3.53 log2 enrichment (interaction score).
With “GGCUAGAACUAGUGGAUCCCCCGGCGCCCGGCGGCUCGAGCCCGGGUAAGUGAAAAUAGUCUGCAUGCCGCCGGGCGCCAUGCCUGCAGGUCGACUCUAGAAAACAUG”, the binding signal in the experiment with PUM1 PUF domain R6-CWG is 4.54 log2 enrichment (interaction score).
On to “GGCUAGAACUAGUGGAUCCCCCGGCGCCCGGCGGCUCGAGCCCGGGUAAGUGUUAAUAGUCUGCAUGCCGCCGGGCGCCAUGCCUGCAGGUCGACUCUAGAAAACAUG”, for which the binding signal is 2.68 log2 enrichment (interaction score) in the experiment with PUM1 PUF domain R5-FRV and 4.14 log2 enrichment (interaction score) in the experiment with PUM1 PUF domain R5-RNS.
As for “GGCUAGAACUAGUGGAUCCCCCGGCGCCCGGCGGCUCGAGCCCGGGUAAGUGUAAUUAGUCUGCAUGCCGCCGGGCGCCAUGCCUGCAGGUCGACUCUAGAAAACAUG”, in the experiment with PUM1 PUF domain R3-RRM, the binding signal is 3.06 log2 enrichment (interaction score).
On to “GGCUAGAACUAGUGGAUCCCCCGGCGCCCGGCGGCUCGAGCCCGGGUAAGUGUAAGUAGUCUGCAUGCCGCCGGGCGCCAUGCCUGCAGGUCGACUCUAGAAAACAUG”, for which the binding signal in the experiment with PUM1 PUF domain R3-WCM was 4.19 log2 enrichment (interaction score); in the experiment with PUM1 PUF domain R3-GYD it was 5.08 log2 enrichment (interaction score).
As to “GGCUAGAACUAGUGGAUCCCCCGGCGCCCGGCGGCUCGAGCCCGGGUAAGUGUGAAUAGUCUGCAUGCCGCCGGGCGCCAUGCCUGCAGGUCGACUCUAGAAAACAUG”, the binding signal with PUM1 PUF domain R5-NGC was 3.12 log2 enrichment (interaction score).
Turning to “GGCUAGAACUAGUGGAUCCCCCGGCGCCCGGCGGCUCGAGCCCGGGUAAGUGUACAUAGUCUGCAUGCCGCCGGGCGCCAUGCCUGCAGGUCGACUCUAGAAAACAUG”, the binding signal in the experiment with PUM1 PUF domain R4-WAR was 3.19 log2 enrichment (interaction score).
Consider “GGCUAGAACUAGUGGAUCCCCCGGCGCCCGGCGGCUCGAGCCCGGGUAAGUGGAAAUAGUCUGCAUGCCGCCGGGCGCCAUGCCUGCAGGUCGACUCUAGAAAACAUG”, for which the binding signal with PUM1 PUF domain R6-TFD is 4.99 log2 enrichment (interaction score).
Consider “GGCUAGAACUAGUGGAUCCCCCGGCGCCCGGCGGCUCGAGCCCGGGUAAGCGUAAAUAGUCUGCAUGCCGCCGGGCGCCAUGCCUGCAGGUCGACUCUAGAAAACAUG”, for which the values for the binding signal in the experiment with PUM1 PUF domain R8-PFQ and in the experiment with PUM1 PUF domain R8-RRP were 3.59 log2 enrichment (interaction score) and 4.45 log2 enrichment (interaction score), respectively.
In the case of “GGCUAGAACUAGUGGAUCCCCCGGCGCCCGGCGGCUCGAGCCCGGGUAAGUGUAAAAAGUCUGCAUGCCGCCGGGCGCCAUGCCUGCAGGUCGACUCUAGAAAACAUG”, in the experiment with PUM1 PUF domain R2-LWR, the binding signal was 3.68 log2 enrichment (interaction score).
Regarding “GGCUAGAACUAGUGGAUCCCCCGGCGCCCGGCGGCUCGAGCCCGGGUAAGUGUAAAGAGUCUGCAUGCCGCCGGGCGCCAUGCCUGCAGGUCGACUCUAGAAAACAUG”, the binding signal was 3.17 log2 enrichment (interaction score) with PUM1 PUF domain R2-KIG and 1.92 log2 enrichment (interaction score) with PUM1 PUF domain R2-LWR.
